Source: PubChem BioAssay
Gli-Sufu block: Gli-Sufu pathway antagonism. 340,000 tested, 0.74% active. Sufu-KO-LIGHT fibroblasts, Gli luciferase reporter luminescence. inhibition, % at 5 µM;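 active = inhibition above about 55%, limit read from the data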
Jurkat NFkB inh: lowers PMA/ionomycin-induced NF-kB signal in Jurkat cells. inhibition, % at 4 µM. 330,000 tested, 0.53% active. PMA/ionomycin-induced NF-kB luciferase reporter, luminescence; in the data active = inhibition above about 50%
697 NFkB inh: lowers PMA/ionomycin-induced NF-kB signal in 697 B cells; 697 B-cell NF-kB luciferase reporter, 16 h; inhibition, % at 4 µM; 330,000 tested, 0.33% active; in the data active = inhibition above about 35%
esBAF inh: blocks esBAF chromatin remodeling in mouse ES cells. Bmi1-luciferase knock-in reporter, 24 h; 100% = twice the neutral-well signal. reporter increase, % at 12.5 µM. 350,000 tested, 2% active; in the data active = activation above about 40%;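 also: a rise in the Bmi1 reporter signal indicates esBAF inhibition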
SMARCA2 activ: activators of SMARCA2 function; activation, % at 9.1 µM; MG213 cells, MMTV-luciferase reporter, dexamethasone, overnight; 370,000 tested, 1% active; in the data active = activation above about 7.8%
Jurkat NFkB conf: lowers PMA/ionomycin-induced NF-kB signal in Jurkat cells; AID 435020; Jurkat NF-kB luciferase, 16 h; shares compounds with Jurkat NFkB inh; 2,700 tested, 27% active; inhibition, % at 4 µM;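 active = inhibition reaching about 45% at 4 µM in either replicate, limit read from the data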
A number is an active result; n = inactive; x = no result given. An excerpt weighted towards active compounds, which were near 3.3% of everything screened.

SMILES | Gli-Sufu block | Jurkat NFkB inh | 697 NFkB inh | esBAF inh | SMARCA2 activ | Jurkat NFkB conf
Cc1cccc(Nc2nc(-c3ccccn3)cs2)n1 | n | n | n | n | n | n
Cc1cc(C)cc(C(=O)N2CC(=O)Nc3ccccc32)c1 | x | 59.5 | n | x | n | 55.8
CCCNC(=O)Nc1ccc2c(c1)C(=O)N(C)[C@H]1CC[C@@H](CC(=O)OC)O[C@@H]1CO2 | x | x | x | n | x | x
CCOC(=O)c1[nH]c(C)c(C(=O)NCc2ccc(Cl)cc2)c1C | n | n | n | n | n | x
O=C(NCc1cccs1)C1CCN(c2ccc(S(=O)(=O)N3CCOCC3)cc2Cl)CC1 | n | 76 | n | n | n | 54
CCC(=O)N1C[C@@H]2[C@H](c3ccccc31)[C@@H](CO)N2C(=O)Nc1ccccc1F | x | x | x | n | x | x
CNC(=O)C[C@@H]1CC[C@@H]2[C@H](COc3ccc(NC(=O)c4ccc(F)cc4)cc3C(=O)N2C)O1 | x | x | x | n | x | x
C/C=C/c1ccc2c(c1)O[C@@H](CN(C)C(=O)Nc1cccc(F)c1)[C@H](C)CN([C@@H](C)CO)S2(=O)=O | x | x | x | n | x | x
CCN(CC)S(=O)(=O)c1ccc(NC(=O)c2cccs2)cc1 | n | n | n | n | n | x
CCC(=O)N(C)C[C@@H]1Oc2cc(C3=CCCC3)ccc2S(=O)(=O)N([C@H](C)CO)C[C@H]1C | x | x | x | n | x | x
CN(C)c1ccc(/C=C/c2ccc3ccccc3[n+]2C)cc1 | 87.1 | 93.0 | n | n | n | 65.6
CN1/C(=C/c2cccc[n+]2CCO)Sc2ccccc21 | n | n | n | n | n | x
C[C@H]1CN([C@@H](C)CO)C(=O)c2cc(C#CCN(C)C)cnc2O[C@H]1CN(C)C(=O)Cc1cccnc1 | x | x | x | n | x | x
CC(C)NC(=O)N(C)C[C@@H]1Oc2c(NS(=O)(=O)c3cn(C)cn3)cccc2C(=O)N([C@@H](C)CO)C[C@H]1C | x | x | x | n | x | x
O=C(NCc1ccco1)C1CC(c2ccc(Cl)c(Cl)c2)=NO1 (stereo not given) | n | 52 | n | x | n | n
Cc1ccc(CNC(=O)COc2ccc(C)nc2[N+](=O)[O-])cc1 | n | 87 | n | n | n | n
Cc1ccc(COc2ccc(C)nc2[N+](=O)[O-])cc1 | n | n | n | x | n | n
COC(=O)c1ccc(Oc2cc(C)nc(SC)n2)cc1 | n | 55 | n | n | n | n
O=C(Nc1ccc(O)c2c(=O)cc(-c3ccccc3Cl)oc12)c1ccc(F)cc1 | n | n | n | n | n | x
Cc1cc(Br)cn2c(Cc3ccccc3C(F)(F)F)c(-c3cccc(Cl)c3)nc12 | x | x | x | x | n | x
C[C@@H]1CN([C@@H](C)CO)C(=O)Cc2cc(NC(=O)CCN3CCOCC3)ccc2O[C@H]1CN(C)S(=O)(=O)c1cccs1 | x | x | x | n | x | x
Cc1ccsc1/C=N/NC(=O)c1cc(-c2ccncc2)nc2ccccc12 | n | 58 | n | x | n | 56
COc1cc(C(=O)N/N=C(\C)c2ccc3c(c2)OCO3)cc(OC)c1OC | n | 52 | n | x | n | n
Cc1ccc(S(=O)(=O)N(C)C[C@@H]2Oc3ccc(NS(=O)(=O)c4ccccc4)cc3CC(=O)N([C@@H](C)CO)C[C@@H]2C)cc1 | x | x | x | n | x | x
C[C@H](CO)N1C[C@H](C)[C@H](CN(C)Cc2ccc3c(c2)OCO3)OCCCC[C@H](C)Oc2ccc(NS(=O)(=O)c3ccc(Cl)cc3)cc2C1=O | x | x | x | n | x | x
SMILES | Gli-Sufu block | Jurkat NFkB inh | 697 NFkB inh | esBAF inh | SMARCA2 activ | Jurkat NFkB conf
COc1ccc(CN(C)CC2CCCN(CCc3ccccc3C)C2)cc1O (stereo not given) | n | n | n | n | n | x
Cc1noc(C)c1NC(=O)N(C)C[C@H]1OCCCC[C@@H](C)Oc2ccc(NS(=O)(=O)c3c(C)noc3C)cc2C(=O)N([C@@H](C)CO)C[C@H]1C | x | x | x | n | x | x
CC(=O)Nc1sc2c(c1-c1nc3ccccc3s1)CCN(C(C)C)C2 | n | 84 | n | n | x | n
C[C@H](CO)N1C[C@H](C)[C@@H](CN(C)Cc2ccc3c(c2)OCO3)Oc2ccc(NC(=O)Cc3ccccc3)cc2C1=O | x | x | x | n | x | x
O=C(Nc1ccccc1)c1cc(-c2ccccc2Cl)no1 | n | n | n | 56 | n | n
CC(C)NC(=O)N(C)C[C@H]1Oc2c(NC(=O)Nc3ccccc3)cccc2C(=O)N([C@H](C)CO)C[C@H]1C | x | x | x | n | x | x
COc1ccc(/C=c2/sc3n(c2=O)C(c2ccccc2OC)C2=C(N=3)c3ccccc3CC2)cc1O (stereo not given) | n | 70 | n | x | n | 51
O=C(Cc1ccncc1)NCC[C@@H]1CC[C@H](NC(=O)Nc2ccc(F)cc2)[C@H](CO)O1 | x | x | x | n | x | x
O=C(Nc1ccccc1)N[C@@H]1CC[C@@H](CCNC(=O)c2ccccc2F)O[C@H]1CO | x | x | x | n | x | x
COc1ccc(S(=O)(=O)N2N=C(C)Oc3ccccc3C2=O)cc1 | n | 53 | n | x | n | n
